In all, about 16,000 compounds went through this assay and about 5,700 (36%) were called active. Inconclusive results (about 24%) are left out. The list shows a part of the results. Values without a mark were called inactive. The call rests on the fitted dose curve; in most records, active means well fitted curve in the direction sought with a large enough effect; inconclusive means small, poorly fitted or top-dose-only effect, or effect the other way; inactive means no such curve, though single readings can be large or run the other way.
The compounds below were run against Cytochrome P450 1A2 (Homo sapiens) (UniProt P05177) (assay: Cytochrome panel assay with activity outcomes). Conditions: recombinant CYP, pro-luciferin dealkylation, luminescence, p450-cyp1a2; series mostly up to 57.1 µM; activity, negative = inhibition: at the top concentration.
Cytochrome P450 1A2 (Homo sapiens), sequence (P05177 whole entry, looked up): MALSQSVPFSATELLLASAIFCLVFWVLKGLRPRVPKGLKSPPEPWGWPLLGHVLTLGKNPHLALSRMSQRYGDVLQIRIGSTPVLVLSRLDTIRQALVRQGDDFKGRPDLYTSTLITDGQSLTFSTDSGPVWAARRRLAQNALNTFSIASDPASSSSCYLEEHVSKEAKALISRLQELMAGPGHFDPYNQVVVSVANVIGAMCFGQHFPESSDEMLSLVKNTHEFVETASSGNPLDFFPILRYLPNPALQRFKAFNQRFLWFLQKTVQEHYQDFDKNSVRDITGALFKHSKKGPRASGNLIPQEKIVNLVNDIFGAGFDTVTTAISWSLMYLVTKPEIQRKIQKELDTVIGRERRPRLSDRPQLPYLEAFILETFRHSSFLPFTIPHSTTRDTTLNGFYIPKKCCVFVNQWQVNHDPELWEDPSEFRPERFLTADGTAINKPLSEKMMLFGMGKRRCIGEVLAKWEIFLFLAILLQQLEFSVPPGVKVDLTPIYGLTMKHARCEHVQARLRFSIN
On the % scale 0 is the no-effect control and ±100 the full control effect.

| SMILES | activity, negative = inhibition | AC50 |
| --- | --- | --- |
| Cc1ccc(-c2c3c(nc4sc(C(N)=O)c(N)c24)CCC3)cc1 | – | 3.55 µM (active) |
| CCCCCC1=C2CNC(CCC)(C(=O)OC)C=C2C(C)C1=O (stereo not drawn) | – | 31.6 µM (active) |
| CC(C)CSC[C@@H]1O[C@H](n2cnc3c(N)nccc32)[C@H](O)[C@@H]1O | 3.41% [at 11.4 µM] | – |
| COc1ccc(-c2nc3cnc(N(C)C)nc3n(C[C@H]3CCCO3)c2=O)cc1 | – | 3.16 µM (active) |
| COCCNc1cc(-c2ccccc2C)ncn1 | – | 15.8 µM (active) |
| C#CCSc1n[nH]c(-c2ccco2)n1 | – | 2 µM (active) |
| CC(C)(C)c1ccc(OCC(=O)O)c(Cl)c1 | -16.2% [at 11.4 µM] | – |
| O=C(c1csnn1)N1CCC2(CC1)CN(c1ccccn1)C2 | -12% | – |
| COc1ccc(O)c(/C=N/NC(=O)CSc2nnc(C)n2-c2ccccc2)c1 | -4.22% | – |
| FC(F)(F)c1nnc2c(Sc3ccc(Cl)cc3)nc3ccccc3n12 | – | 0.1 µM (active) |
| Cc1ccc(OCC(=O)N2CCN(c3ccc([N+](=O)[O-])c(N4CCOCC4)c3)CC2)cc1 | -14% | – |
| O=c1ccc2c(OCCCCc3ccccc3)c3ccoc3cc2o1 | – | 0.501 µM (active) |
| O=C(Nc1nnc(SCc2c(Cl)cccc2Cl)s1)C1CCCO1 (stereo not drawn) | – | 17.8 µM (active) |
| CCCN1C(=O)/C(=C/c2ccc(C)s2)SC1=Nc1ccc(OC)cc1 | – | 11.2 µM (active) |
| Cc1nc2cnc(N(C)C)nc2n(Cc2cccs2)c1=O | – | 1.26 µM (active) |
| Cc1cccc(C(=O)NNC(=O)C(=O)NC(C)(C)C)c1 | -1.15% | – |
| COc1ccc(-c2csc(N3C(=N)SCC3=O)n2)cc1 | – | 0.631 µM (active) |
| CS(=O)(=O)N1CCC2(CCN(C(=O)Nc3cccc(F)c3)CC2)CC1 | -12.6% | – |
| COc1ccc(NC(=O)N2CC[C@@]3(CCCN(C(=O)c4cnccn4)C3)C2)cc1 | -18.8% | – |
| CC(C)CN(CC(C)C)C1=N/C(=C\c2ccco2)C(=O)N1c1ccccc1 | -23.4% | – |
| O=C(N/N=C/c1cc([N+](=O)[O-])ccc1N1CCNCC1)c1ccc([N+](=O)[O-])cc1 | -24.1% | – |

| SMILES | activity, negative = inhibition | AC50 |
| --- | --- | --- |
| Cc1ccc(-n2nnnc2-c2cnc3ccc(Cl)cc3c2-c2ccccc2)cc1 | -12.6% | – |
| CN(C)C[C@H]1CCC2=C(C1=O)C(c1ccc(Cl)c(Cl)c1)C1=C(CC[C@H](CN(C)C)C1=O)O2 | -2.04% [at 2.29 µM] | – |
| CCCC(=O)NNC(=O)CCC(=O)NCc1ccccc1 | 4.31% | – |
| Nc1cc(N)nc(SCC(=O)c2ccccc2)n1 | – | inactive |
| COc1ccccc1CNc1ncncc1-c1cccc(C#N)c1 | – | 10 µM (active) |
| CCc1ccc(N2C(=O)c3ccc4c5c(ccc(c35)C2=O)CC4)cc1 | – | 4.47 µM (active) |
| COc1cccc(-c2cncnc2NCc2ccccc2)c1 | – | 5.01 µM (active) |
| C[C@@]1(C(=O)O)CCC[C@@H]1C(=O)O | -9.8% [at 2.29 µM] | – |
| Cc1noc(C)c1-c1cc(NCc2ccccc2)ncn1 | – | 5.01 µM (active) |
| COc1ccccc1N1CCN(C(=O)/C=C/c2ccc3c(c2)OCO3)CC1 | – | 25.1 µM (active) |
| Fc1ccc2nc(Nc3nc4c(s3)CCCC4)sc2c1 | – | 1.58 µM (active) |
| COC(=O)[C@@H]1O[C@@H](SCCN)[C@@H](O)[C@H](O)[C@H]1O | 10.2% [at 2.29 µM] | – |
| CCOC(=O)CCN1C(=O)[C@H]2[C@H]3[C@H](O)[C@H](O)C/C(=N/OC/C=C(\C)CCC=C(C)C)[C@@H]3CC[C@@H]2C1=O | -2.33% [at 11.4 µM] | – |
| CC[C@@H]1CC(=O)N(SC[C@H](N)C(=O)O)C1=O | -14.7% [at 11.4 µM] | – |
| CCOC(=O)C(CC)(CC)C(=O)/C=C/c1ccc(Br)cc1 | – | 2.51 µM (active) |
| COc1ccc(NC(=O)c2cc(S(=O)(=O)N3CCS(=O)(=O)CC3)ccc2Cl)cc1 | 6.23% | – |
| Cc1ncc(CO)c(CO)c1O | -13% [at 25.6 µM] | – |
| c1cn(-c2ncnc3ccc(-c4ccoc4)cc23)cn1 | – | 1.26 µM (active) |
| Cc1cnc(CNc2cc(-c3ccccc3C)ncn2)cn1 | – | 12.6 µM (active) |
| CC(=O)OC[C@@H]1O[C@H](C/C=N\O[C@@H](C)c2cn([C@H]3COC[C@H]3O)nn2)C=C[C@@H]1OC(C)=O | -4.99% [at 11.4 µM] | – |
| CNc1cc(-c2c(C)noc2C)ncn1 | – | 5.01 µM (active) |

| SMILES | activity, negative = inhibition | AC50 |
| --- | --- | --- |
| Fc1nc(N2CCCC2)c(F)c(Oc2ccccc2Oc2c(F)c(F)nc(N3CCCC3)c2F)c1F | -26.3% | – |
| Nc1ccn([C@@H]2CC[C@H](CO)O2)c(=O)n1 | -8.58% [at 25.6 µM] | – |
| COC(=O)N1CCC2(CCN(Cc3ccccc3OC)CC2)CC1 | 2.41% | – |
| Cc1nn(C(=O)c2cccnc2)c(C)c1Sc1ccc(Br)cc1 | – | 7.08 µM (active) |
| CCOc1ccc(-n2c(SCC(=O)Nc3ccc4c(c3)OCCO4)nc3c(c2=O)SCC3)cc1 | -12.3% | – |
| CC(C)On1c(SC(C)C)nc2ccccc2c1=O | – | 2 µM (active) |
| CSc1nc(Oc2ccc(F)cc2)c2ccccc2n1 | – | 0.794 µM (active) |
| COc1ccc(Oc2nc3ccccc3nc2C(F)(F)F)cc1 | – | 1.12 µM (active) |
| Cc1ccc(S(=O)(=O)N(C)c2cc(S(=O)(=O)N3CCC(C)CC3)c(C)cc2C)cc1 | 9.58% | – |
| CN1CCN(c2ccnc(-c3cccc(NS(C)(=O)=O)c3)n2)CC1 | – | 12.6 µM (active) |
| O=C1C(Cl)=C(Nc2ccc(S(=O)(=O)Nc3ccccn3)cc2)C(=O)c2ccccc21 | – | 3.16 µM (active) |
| COCC(=O)N1CCC[C@@]2(CCN(C(=O)Nc3ccc(OC)cc3)C2)C1 | -18.5% | – |
| Brc1ccc(-c2nnc(-c3ccccc3)c(N3CCSCC3)n2)cc1 | – | 1.26 µM (active) |
| O=C(CSc1nc2ccccc2s1)NNC(=S)Nc1ccc(Br)cc1 | – | 5.01 µM (active) |
| COC(=O)[C@@]1(Cc2ccc(OC)cc2)[C@H]2c3cc(C(=O)N4CCCC4)n(Cc4cc(F)cc5c4OCOC5)c3C[C@H]2CN1C(=O)c1ccccc1 | -16.7% | – |
| CCOc1cc(CNCCc2ccc(S(N)(=O)=O)cc2)ccc1OCc1ccc(Cl)cc1 | -17% | – |
| CCCCC(=O)Nc1sc2c(c1C(=O)OCC)CCC(C=O)=C2Cl | – | 2.51 µM (active) |
| O=C(CNC(=O)c1ccccc1)NCC(=O)OCc1ccc(Cl)cc1 | -27.7% | – |
| CCC1(C)Cc2c(sc3nnn(CC(=O)Nc4ccc(C)cc4)c(=O)c23)CO1 (stereo not drawn) | – | 14.1 µM (active) |
| C[C@@](N)(Cc1c[nH]c2ccccc12)C(=O)O | -11.5% [at 11.4 µM] | – |
| CNC(=O)/C(C#N)=c1\s/c(=C/C(=O)OC)c(=O)n1-c1ccccc1 | – | inactive |

— PubChem BioAssay AID1851 (National Center for Advancing Translational Sciences (NCATS), 2009)
